# Measured values reported in ChEMBL document CHEMBL3988442, “University of Dundee, Small-Polar-MMV Screening Library” (2021).
# For some of these results: Potency and affinity values are given separately.
# Assays:
# Parameters in all cases: scale not given: direction of the effect not stated beside the values
# [1] = biological target: Protein translocase subunit SecA (Escherichia coli (strain K12)) (UniProt P10408); assay: Assay to Identify E. coli SecA ATPase Inhibitors; type: functional; conditions: 30 µM
# [2] = biological target: T1, Ubiquitin-activating enzyme e1, putative (Leishmania donovani (strain BPK282A1)) (UniProt E9BSI1); assay: Leishmania donovani Ubiquitin Activating Enzyme (LdE1); type: functional; conditions: 30 µM
# T1 sequence (whole entry): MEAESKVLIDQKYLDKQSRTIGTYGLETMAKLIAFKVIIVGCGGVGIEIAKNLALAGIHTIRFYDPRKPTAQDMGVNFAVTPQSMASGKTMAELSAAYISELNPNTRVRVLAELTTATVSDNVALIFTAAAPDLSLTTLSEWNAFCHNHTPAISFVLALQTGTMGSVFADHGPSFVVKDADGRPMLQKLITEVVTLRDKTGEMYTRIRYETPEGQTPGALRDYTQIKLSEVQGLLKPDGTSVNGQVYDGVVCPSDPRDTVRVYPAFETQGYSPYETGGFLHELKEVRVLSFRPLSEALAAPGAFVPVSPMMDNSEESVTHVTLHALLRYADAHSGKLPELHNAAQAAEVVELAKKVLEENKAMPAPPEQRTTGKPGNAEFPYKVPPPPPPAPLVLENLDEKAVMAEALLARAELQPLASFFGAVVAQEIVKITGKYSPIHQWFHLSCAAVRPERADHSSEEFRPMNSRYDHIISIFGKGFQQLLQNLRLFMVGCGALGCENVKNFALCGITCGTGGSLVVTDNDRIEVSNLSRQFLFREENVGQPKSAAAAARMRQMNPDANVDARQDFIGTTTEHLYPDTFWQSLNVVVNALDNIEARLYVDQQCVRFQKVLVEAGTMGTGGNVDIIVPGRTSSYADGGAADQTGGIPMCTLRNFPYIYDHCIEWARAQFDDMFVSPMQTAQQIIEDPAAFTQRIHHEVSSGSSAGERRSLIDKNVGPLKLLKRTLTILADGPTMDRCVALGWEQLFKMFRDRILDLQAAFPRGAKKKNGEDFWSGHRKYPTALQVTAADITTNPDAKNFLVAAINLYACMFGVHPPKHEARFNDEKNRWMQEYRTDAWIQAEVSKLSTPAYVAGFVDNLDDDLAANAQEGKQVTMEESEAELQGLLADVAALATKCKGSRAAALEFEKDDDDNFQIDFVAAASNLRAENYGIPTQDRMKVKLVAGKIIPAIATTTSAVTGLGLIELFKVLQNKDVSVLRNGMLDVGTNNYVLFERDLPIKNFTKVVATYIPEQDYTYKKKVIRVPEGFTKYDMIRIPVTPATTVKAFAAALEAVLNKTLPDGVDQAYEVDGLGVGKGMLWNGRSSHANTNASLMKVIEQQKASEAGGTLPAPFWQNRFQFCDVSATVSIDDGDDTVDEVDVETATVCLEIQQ
# [3] = biological target: AMP-activated protein kinase, AMPK (Homo sapiens) (UniProt P54646+O43741+P54619+Q9UGJ0+Q9Y478+Q13131+Q9UGI9); assay: AMP-dependent Kinase enzyme assay. An in vitro enzyme assay that detects ADP turnover that is directly proportional to AMPK activity. This uses naive AMPK that is activated during the assay with MK-8722; type: functional; conditions: 30 µM
# [4] = biological target: Sialic acid-binding Ig-like lectin 9 (Homo sapiens) (UniProt Q9Y336); assay: Hs-Siglec9 ALPHAscreen SOP 20170721; conditions: 10 µM
# [5] = system: Trypanosoma cruzi; assay: Trypanosoma cruzi phosphomannomutase and mannose-1-phosphate guanylyltransferase assay; type: functional; conditions: 10 µM
# [6] = biological target: T2, Arginase-2, mitochondrial (Homo sapiens) (UniProt P78540); assay: in vitro enzyme assay to detect the production of urea directly proportional to the activity of Arginase II; type: functional; conditions: 33.3 µM; note: in the data most compounds retested in dose-response had high values
# T2 sequence (whole entry): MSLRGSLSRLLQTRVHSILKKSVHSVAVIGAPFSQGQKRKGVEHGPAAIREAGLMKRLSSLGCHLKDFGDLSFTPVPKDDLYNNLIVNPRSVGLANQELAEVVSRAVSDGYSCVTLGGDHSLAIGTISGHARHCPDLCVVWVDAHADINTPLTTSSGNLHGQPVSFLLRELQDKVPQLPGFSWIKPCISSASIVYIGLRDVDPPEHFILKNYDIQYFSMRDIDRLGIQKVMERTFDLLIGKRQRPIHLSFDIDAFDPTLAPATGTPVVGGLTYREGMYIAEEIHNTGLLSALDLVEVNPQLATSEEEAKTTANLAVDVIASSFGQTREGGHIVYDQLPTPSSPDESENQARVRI
# [7] = biological target: T3, Proteasome subunit beta (Trypanosoma cruzi) (UniProt O96673); assay: Trypanosoma cruzi proteasome chymotrypsin-like activity (TcProtChymo) assay.; note: in the data most compounds retested in dose-response had high values; type: functional; conditions: 9.37 µM
# T3 sequence (whole entry): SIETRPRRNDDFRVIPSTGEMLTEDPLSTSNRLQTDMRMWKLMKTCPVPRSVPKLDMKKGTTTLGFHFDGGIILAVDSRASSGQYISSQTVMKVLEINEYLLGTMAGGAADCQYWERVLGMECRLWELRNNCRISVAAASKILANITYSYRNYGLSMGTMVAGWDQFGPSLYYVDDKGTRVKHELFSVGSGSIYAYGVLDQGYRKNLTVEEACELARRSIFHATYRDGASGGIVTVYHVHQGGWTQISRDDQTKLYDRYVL
# [8] = species on record: Homo sapiens; assay: To identify inhibition of the IFN signalling (Jak-Stat) pathway via expression of an eGFP reporter gene under the control of an IFN-stimulated response element (ISRE) containing MxA promoter.; type: functional; conditions: 30 µM
# [9] = biological target: T4, Tyrosyl-tRNA synthetase, putative (Trypanosoma cruzi (strain CL Brener)) (UniProt Q4DSP6); assay: Trypanosoma cruzi tyrosyl tRNA synthetase (TcYRS) _High Tyrosine SOP; type: functional; conditions: 30 µM; note: in the data most compounds retested in dose-response had high values
# T4 sequence (whole entry): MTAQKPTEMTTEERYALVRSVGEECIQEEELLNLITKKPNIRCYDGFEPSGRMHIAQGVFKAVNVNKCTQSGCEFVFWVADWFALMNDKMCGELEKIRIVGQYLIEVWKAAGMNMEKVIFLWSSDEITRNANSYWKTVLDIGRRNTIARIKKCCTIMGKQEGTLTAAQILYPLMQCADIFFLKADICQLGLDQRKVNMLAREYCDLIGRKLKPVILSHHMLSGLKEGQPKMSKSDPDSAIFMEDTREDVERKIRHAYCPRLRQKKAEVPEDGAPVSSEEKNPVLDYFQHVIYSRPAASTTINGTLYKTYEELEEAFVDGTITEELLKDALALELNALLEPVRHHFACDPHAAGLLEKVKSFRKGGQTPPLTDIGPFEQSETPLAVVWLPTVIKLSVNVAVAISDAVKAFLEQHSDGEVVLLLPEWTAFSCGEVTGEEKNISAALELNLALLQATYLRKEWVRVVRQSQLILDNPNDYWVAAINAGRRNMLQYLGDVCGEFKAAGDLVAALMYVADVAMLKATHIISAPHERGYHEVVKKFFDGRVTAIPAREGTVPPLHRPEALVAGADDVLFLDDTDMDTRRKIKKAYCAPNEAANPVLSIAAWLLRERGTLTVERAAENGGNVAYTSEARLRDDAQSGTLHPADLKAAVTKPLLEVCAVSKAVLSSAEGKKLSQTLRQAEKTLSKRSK
# [10] = biological target: T4, Tyrosyl-tRNA synthetase, putative (Trypanosoma cruzi (strain CL Brener)); assay: Trypanosoma cruzi tyrosyl tRNA synthetase (TcYRS) SOP; type: functional; conditions: 30 µM
# [11] = biological target: Chromo domain-containing protein 1 (Saccharomyces cerevisiae (strain ATCC 204508 / S288c) (Baker's yeast)) (UniProt P32657); assay: ScCHD-1 Enzyme Inhibition Assay; type: functional; conditions: 30 µM; note: in the data most compounds retested in dose-response had high values
# Chain of Chromo domain-containing protein 1 (Saccharomyces cerevisiae (strain ATCC 204508 / S288c) (Baker's yeast)) (P32657 whole entry, the tested form may be a part): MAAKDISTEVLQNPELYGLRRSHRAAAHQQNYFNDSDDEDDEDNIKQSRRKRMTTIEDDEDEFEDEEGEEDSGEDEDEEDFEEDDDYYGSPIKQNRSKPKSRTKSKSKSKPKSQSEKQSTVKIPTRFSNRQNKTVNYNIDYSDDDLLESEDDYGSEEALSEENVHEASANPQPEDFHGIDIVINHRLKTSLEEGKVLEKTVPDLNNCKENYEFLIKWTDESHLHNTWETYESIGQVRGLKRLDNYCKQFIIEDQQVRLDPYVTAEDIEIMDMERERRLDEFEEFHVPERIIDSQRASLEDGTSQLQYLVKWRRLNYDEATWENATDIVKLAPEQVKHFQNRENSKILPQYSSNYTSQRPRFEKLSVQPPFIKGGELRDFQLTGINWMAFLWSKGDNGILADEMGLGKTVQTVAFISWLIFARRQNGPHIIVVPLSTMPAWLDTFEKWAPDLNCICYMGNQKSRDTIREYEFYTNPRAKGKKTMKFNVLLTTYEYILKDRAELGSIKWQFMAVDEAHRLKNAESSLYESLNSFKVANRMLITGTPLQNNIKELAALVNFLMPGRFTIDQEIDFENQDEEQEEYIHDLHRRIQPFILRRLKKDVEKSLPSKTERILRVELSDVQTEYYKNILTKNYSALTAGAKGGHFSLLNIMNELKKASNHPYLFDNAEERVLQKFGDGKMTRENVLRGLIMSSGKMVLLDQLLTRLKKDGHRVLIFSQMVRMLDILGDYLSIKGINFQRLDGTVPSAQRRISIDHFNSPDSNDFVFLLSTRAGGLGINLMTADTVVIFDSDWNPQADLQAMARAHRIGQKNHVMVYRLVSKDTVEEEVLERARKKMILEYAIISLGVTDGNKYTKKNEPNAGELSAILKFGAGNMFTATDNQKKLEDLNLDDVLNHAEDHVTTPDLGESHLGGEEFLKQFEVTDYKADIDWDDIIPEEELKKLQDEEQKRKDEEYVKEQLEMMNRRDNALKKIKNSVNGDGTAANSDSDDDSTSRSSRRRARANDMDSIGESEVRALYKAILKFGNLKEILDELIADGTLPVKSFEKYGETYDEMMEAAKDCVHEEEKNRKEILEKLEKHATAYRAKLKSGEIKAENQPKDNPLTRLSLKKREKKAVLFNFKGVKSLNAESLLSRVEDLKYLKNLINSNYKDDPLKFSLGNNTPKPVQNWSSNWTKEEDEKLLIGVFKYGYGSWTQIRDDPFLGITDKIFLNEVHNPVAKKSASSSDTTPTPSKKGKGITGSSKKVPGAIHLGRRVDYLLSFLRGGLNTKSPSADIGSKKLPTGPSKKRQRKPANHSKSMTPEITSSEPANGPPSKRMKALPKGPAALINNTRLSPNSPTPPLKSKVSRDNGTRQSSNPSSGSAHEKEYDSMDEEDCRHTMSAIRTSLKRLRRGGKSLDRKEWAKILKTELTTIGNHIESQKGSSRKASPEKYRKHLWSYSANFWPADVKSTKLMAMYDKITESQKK
# Chain of Protein translocase subunit SecA (Escherichia coli (strain K12)) (P10408 whole entry): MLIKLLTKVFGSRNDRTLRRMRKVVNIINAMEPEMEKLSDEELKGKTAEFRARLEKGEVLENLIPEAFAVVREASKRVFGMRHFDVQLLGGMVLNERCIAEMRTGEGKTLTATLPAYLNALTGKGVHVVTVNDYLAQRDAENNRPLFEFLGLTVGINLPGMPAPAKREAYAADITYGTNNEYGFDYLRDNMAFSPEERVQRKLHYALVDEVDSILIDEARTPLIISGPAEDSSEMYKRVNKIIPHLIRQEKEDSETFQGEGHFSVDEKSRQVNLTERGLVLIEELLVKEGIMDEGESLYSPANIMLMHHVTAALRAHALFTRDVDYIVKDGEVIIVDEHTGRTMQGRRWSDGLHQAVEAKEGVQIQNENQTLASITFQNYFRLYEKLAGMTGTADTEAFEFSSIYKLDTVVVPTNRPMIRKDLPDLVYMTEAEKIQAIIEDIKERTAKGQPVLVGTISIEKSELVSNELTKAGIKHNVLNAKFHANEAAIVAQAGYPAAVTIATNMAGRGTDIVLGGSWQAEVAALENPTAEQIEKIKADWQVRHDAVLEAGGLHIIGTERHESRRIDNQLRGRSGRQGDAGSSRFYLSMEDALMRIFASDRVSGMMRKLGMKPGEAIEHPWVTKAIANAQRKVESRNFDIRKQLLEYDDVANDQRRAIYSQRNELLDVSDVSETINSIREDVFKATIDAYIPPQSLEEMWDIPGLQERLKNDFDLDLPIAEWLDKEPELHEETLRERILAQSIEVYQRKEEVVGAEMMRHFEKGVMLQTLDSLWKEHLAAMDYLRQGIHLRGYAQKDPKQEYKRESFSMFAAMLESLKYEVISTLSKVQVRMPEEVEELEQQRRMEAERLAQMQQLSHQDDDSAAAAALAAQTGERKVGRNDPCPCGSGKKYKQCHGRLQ
# Chain of Sialic acid-binding Ig-like lectin 9 (Homo sapiens) (Q9Y336 whole entry): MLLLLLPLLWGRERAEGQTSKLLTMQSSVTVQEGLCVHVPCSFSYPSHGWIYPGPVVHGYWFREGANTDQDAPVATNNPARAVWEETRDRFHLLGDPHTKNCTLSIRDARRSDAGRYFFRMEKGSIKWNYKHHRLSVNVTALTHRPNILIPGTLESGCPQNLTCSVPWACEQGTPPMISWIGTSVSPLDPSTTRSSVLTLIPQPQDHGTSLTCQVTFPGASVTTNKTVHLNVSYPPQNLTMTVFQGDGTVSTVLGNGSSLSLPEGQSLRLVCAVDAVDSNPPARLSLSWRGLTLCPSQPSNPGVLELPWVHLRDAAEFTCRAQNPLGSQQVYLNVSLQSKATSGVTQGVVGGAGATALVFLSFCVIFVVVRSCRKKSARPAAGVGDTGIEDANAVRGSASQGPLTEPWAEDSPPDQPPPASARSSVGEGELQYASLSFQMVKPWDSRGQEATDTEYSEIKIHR
Structure (SMILES),Percent Effect [1] [%],Percent Effect [2] [%],Percent Effect [3] [%],Percent Effect [4] [%],Percent Effect [5] [%],Percent Effect [6] [%],Percent Effect [7] [%],Percent Effect [8] [%],Percent Effect [9] [%],Percent Effect [10] [%],Percent Effect [11] [%]
Cc1cc(F)cc(S(=O)(=O)NCCCN2CCC(O)CC2)c1,1.42,15.6,0.172,0.431,-0.688,5.52,14.6,10.8,7.53,23.5,1.36
Cc1n[nH]c(C)c1NC(=O)CN1CCCC(CNC(=O)C(C)(C)C)C1 (stereo unspecified),-2.53,2.63,0.454,5.58,-0.188,2.68,8.19,21.7,-1.47,-2.44,0.796
Cc1nc2ccnn2c(C)c1CCC(=O)N1CCC(C(N)=O)CC1,-6.89,2.63,0.295,-2.71,-5.32,2.88,5.5,4.03,5.42,1.24,1.87
CC[C@@H](CO)NC(=O)c1coc(COc2ccc(OC)cc2)n1,-3.54,10.8,-5.65,-1.14,-2.05,-0.744,5.58,-2.06,6.45,18.5,-1.77
O=C(NCC(O)c1cccc(F)c1)c1cccnc1O (stereo unspecified),-5.99,16.4,-2.16,7.14,9.52,-4.79,5.05,7.58,7.29,13.6,-7.57
CC(C)(C)c1ccc(C2(C(=O)NCCS(N)(=O)=O)CC2)cc1,-3.83,10.4,1.16,8.65,3.25,-422,8.98,10.7,3.23,11.1,-4.35
CC1CCN(CCNC(=O)c2ccccc2N2CCOCC2)CC1,0.622,11,-2.96,1.48,-1.98,-2.79,24.1,5.31,13.5,16.1,-2.45
Cc1cnn(CCNCc2ccc(OCC(N)=O)cc2)c1,-7.27,5.33,-3.69,3.41,3.8,5.21,4.36,-9.67,3.83,8.64,-7.44
NC(=O)N1CC[C@H](O)[C@@H]1Cc1cccnc1,-2.51,2.7,6.84,-5.75,-9.48,4.78,24,5.65,0,7.69,-2.76
COCc1nc2n(n1)CCCC2Nc1nc(C2CC2)ns1 (stereo unspecified),-2.6,5.33,-1.82,23.5,2.82,16.1,13.6,-2.26,4.92,13.6,-5.92
Cc1cccc(N2CCN(C(=O)CN3CCN(CCO)CC3)CC2)c1,-7.92,8.22,2.85,6.75,3.37,0.798,3.51,10.3,9.38,21,-0.672
